According to a collection of fitness landscapes (doi:10.1038/s41467-024-54723-y):
In all, about 18,000 sequences were measured (“TetR repression strength (sort-seq, GFP reporter)”: median about 0.23, highest 2% from about 0.68 on). Many of the other results were omitted from the sample, so the highest values are more common in it than they were.

These sequences were tested against TetR (class B, Tn10) (UniProt P04483) (assay: TetR repression strength (sort-seq, GFP reporter) (relative to tetO2 = 1); higher = stronger repression). Conditions: E. coli.
Chain of TetR (class B, Tn10) (P04483 whole entry): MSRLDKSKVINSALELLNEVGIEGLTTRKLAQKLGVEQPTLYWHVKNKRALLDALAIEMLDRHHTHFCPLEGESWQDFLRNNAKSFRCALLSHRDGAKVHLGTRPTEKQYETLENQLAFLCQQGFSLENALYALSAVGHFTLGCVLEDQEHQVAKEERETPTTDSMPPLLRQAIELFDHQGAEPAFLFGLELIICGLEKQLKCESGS
Procedure, shortened: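 Three independent transformations of E. coli SIG10-MAX were made with a low-copy plasmid library randomizing eight operator positions between a constitutive promoter and sfGFP, with constitutive TetR. Following 5 h at 37 °C in LB plus 50 µg/mL chloramphenicol, 10^6 cells went through FACS into 13 fluorescence bins, and each bin was sequenced by Illumina. Repression strength was defined as the top bin index plus one minus the read-weighted mean bin, divided by the unaltered operator's value. Averages included only members reaching ≥30 reads in all replicates with a CV ≤0.5.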

Sequence	TetR repression strength
TCCCACCGAGTGTTGGAGA	0.286
TCCCACCCAGTATCAGAGA	0.2
TCCCTTTGAGTAAGTGAGA	1.15
TCCCTTAAAGTGAAGGAGA	0.097
TCCCTAAGAGTGATGGAGA	0.243
TCCCACCGAGTACGGGAGA	0.135
TCCCCATTAGTCGCGGAGA	0.241
TCCCTCGGAGTGCTTGAGA	0.224
TCCCGAGTAGTGTGTGAGA	0.28
TCCCTTTCAGTGATAGAGA	0.785
TCCCACTTAGTTGCTGAGA	0.19
TCCCCATAAGTGATAGAGA	0.522
TCCCTGGTAGTGGAGGAGA	0.101
TCCCTTAGAGTGGTAGAGA	0.695
TCCCTGCCAGTCTGCGAGA	0.24
TCCCATTTAGTCTATGAGA	0.279
TCCCTGTAAGTTGATGAGA	0.236
TCCCTTCGAGTCCGAGAGA	0.228
TCCCCAAAAGTTTGTGAGA	0.0341
TCCCTAACAGTTACAGAGA	0.203
TCCCCTGTAGTCGGGGAGA	0.858
TCCCGATCAGTGATAGAGA	0.778
TCCCAGCAAGTTATGGAGA	0.701
TCCCGGACAGTTTGGGAGA	0.473
TCCCTATAAGTCAGTGAGA	0.427
TCCCTATCAGTAGGCGAGA	0.414

Sequence	TetR repression strength
TCCCTTTCAGTTAAGGAGA	0.196
TCCCTACAAGTGGAAGAGA	1.21
TCCCGATTAGTAAGGGAGA	0.207
TCCCCCTGAGTAGTAGAGA	0.207
TCCCCATCAGTGGTAGAGA	0.417
TCCCAGCGAGTAGACGAGA	1.03
TCCCGCATAGTAGGTGAGA	0.317
TCCCGAGAAGTGATAGAGA	0.425
TCCCACATAGTTTAAGAGA	0.187
TCCCTTTCAGTGATTGAGA	0.713
TCCCGCTTAGTTAGGGAGA	1.02
TCCCGATGAGTTAAGGAGA	0.797
TCCCTGTTAGTTGTCGAGA	0.341
TCCCGAGGAGTTATAGAGA	0.326
TCCCTATCAGTGCGAGAGA	0.452
TCCCAGATAGTCGCGGAGA	0.108
TCCCAGACAGTACTCGAGA	0.444
TCCCTATCAGTTACCGAGA	0.663
TCCCTAGAAGTACTAGAGA	0.152
TCCCGCTAAGTAAGTGAGA	0.00864
TCCCGCGCAGTCAGTGAGA	0.415
TCCCAACGAGTTGTGGAGA	0.189
TCCCATCTAGTTGGAGAGA	0.371
TCCCTCTTAGTGTGGGAGA	0.0777
TCCCCCTGAGTTTATGAGA	0.265
TCCCTTACAGTCTACGAGA	0.405

Sequence	TetR repression strength
TCCCGGAGAGTTACAGAGA	0.245
TCCCAAATAGTGTGGGAGA	0.459
TCCCGATCAGTGACTGAGA	0.427
TCCCTTCCAGTATCAGAGA	0.0836
TCCCCATCAGTGAGCGAGA	0.19
TCCCAGTAAGTCGGGGAGA	0.698
TCCCTTTCAGTAGCGGAGA	0.798
TCCCGCTGAGTGCCAGAGA	0.341
TCCCATGGAGTTGGTGAGA	0.227
TCCCTGATAGTTGGCGAGA	0.317
TCCCGAGTAGTAGGGGAGA	0.0701
TCCCGCGGAGTGTAAGAGA	0.256
TCCCAGCTAGTGAGAGAGA	0.36
TCCCAGAAAGTCAATGAGA	0.289
TCCCTCGAAGTGCGGGAGA	0.25
TCCCTATCAGTCAATGAGA	0.625
TCCCTGGTAGTGACCGAGA	0.116
TCCCTCGAAGTAGAAGAGA	0.297
TCCCTTCCAGTTCACGAGA	0.325
TCCCAGCTAGTGAGTGAGA	0.716
TCCCTATGAGTGACCGAGA	0.604
TCCCGAGTAGTGGCTGAGA	0.311
TCCCGATCAGTGACCGAGA	0.715
TCCCTATAAGTGAGTGAGA	0.693
TCCCGGAGAGTTGAGGAGA	0.193
TCCCTGCAAGTTGATGAGA	0.246

Sequence	TetR repression strength
TCCCTGGCAGTCGGGGAGA	0.473
TCCCGGTCAGTGAGAGAGA	0.591
TCCCGAACAGTGGGGGAGA	0.367
TCCCGTTCAGTGCTAGAGA	0.681
TCCCATCTAGTGTGGGAGA	1.06
TCCCTAGTAGTTAGGGAGA	0.192
TCCCGCTCAGTGATAGAGA	0.742
TCCCTGTCAGTGTGAGAGA	0.0482
TCCCAGGCAGTTGACGAGA	0.698
TCCCTATCAGTGAACGAGA	0.862
TCCCGTCGAGTGTTCGAGA	0.218
TCCCTCCCAGTCTAGGAGA	0.263
TCCCAATAAGTGTGCGAGA	0.242
TCCCAGGCAGTTGAAGAGA	0.182
TCCCGATCAGTGATGGAGA	0.482
TCCCCACCAGTATCAGAGA	0.697
TCCCAGCCAGTTTTGGAGA	0.298
TCCCGTGTAGTTGGAGAGA	0.191
TCCCTATCAGTCCCAGAGA	1.18
TCCCGGTAAGTGGCTGAGA	1.11
TCCCCGCGAGTTGTAGAGA	0.0957
TCCCGAGCAGTGAGTGAGA	0.507
TCCCATTTAGTGATCGAGA	0
TCCCTTTCAGTGACTGAGA	0.435
TCCCCACCAGTGGCGGAGA	0.231
TCCCTAGTAGTACTGGAGA	0.176

Sequence	TetR repression strength
TCCCCGTGAGTCAGGGAGA	0.152
TCCCTTCCAGTGATAGAGA	0.668
TCCCTTATAGTAGGCGAGA	0.0601
TCCCAAGCAGTGATAGAGA	0.505
TCCCTGTCAGTTGGCGAGA	0.874
TCCCATCTAGTGAGTGAGA	0.316
TCCCAGTCAGTCGGGGAGA	0.776
TCCCTAAGAGTTGGTGAGA	0.137
TCCCGCAAAGTGAATGAGA	0.207
TCCCCAGAAGTCGTTGAGA	0.061
TCCCGGATAGTATGAGAGA	0.24
TCCCGTGGAGTTGACGAGA	0.0573
TCCCGAAGAGTGTTGGAGA	0.268
TCCCGGCTAGTGTGGGAGA	0.221
TCCCGGAGAGTCCTTGAGA	0.295
TCCCGAGCAGTAACTGAGA	0.149
TCCCAGCTAGTTTCTGAGA	0.207
TCCCGATAAGTGAGTGAGA	0.375
TCCCTGTGAGTTTGGGAGA	0.424
TCCCGCGAAGTTGCTGAGA	1.1
TCCCCGGAAGTAGGCGAGA	0.186
TCCCCCCTAGTTGTGGAGA	0.213
TCCCGTGTAGTGTTAGAGA	0.24
TCCCTACAAGTCATCGAGA	0.309
TCCCCGTCAGTGCGGGAGA	0.0283
TCCCTTCAAGTTTGAGAGA	0.185
